These results are taken from PubChem BioAssay (EPA / NIEHS).

Broadly, the AC50 is the midpoint of the concentration-response curve, whichever way the signal moves.

Some compounds were tested as several samples or in several runs, with calls that do not always agree. Active and inactive are the calls of the source. How the source made its calls: active means hit-call score of the fitted dose curve at least 0.9, where 1 is the maximum; inactive means score below 0.9.

Sequence of Hepatocyte nuclear factor 6 (Homo sapiens) (Q9UBC0 whole entry, looked up): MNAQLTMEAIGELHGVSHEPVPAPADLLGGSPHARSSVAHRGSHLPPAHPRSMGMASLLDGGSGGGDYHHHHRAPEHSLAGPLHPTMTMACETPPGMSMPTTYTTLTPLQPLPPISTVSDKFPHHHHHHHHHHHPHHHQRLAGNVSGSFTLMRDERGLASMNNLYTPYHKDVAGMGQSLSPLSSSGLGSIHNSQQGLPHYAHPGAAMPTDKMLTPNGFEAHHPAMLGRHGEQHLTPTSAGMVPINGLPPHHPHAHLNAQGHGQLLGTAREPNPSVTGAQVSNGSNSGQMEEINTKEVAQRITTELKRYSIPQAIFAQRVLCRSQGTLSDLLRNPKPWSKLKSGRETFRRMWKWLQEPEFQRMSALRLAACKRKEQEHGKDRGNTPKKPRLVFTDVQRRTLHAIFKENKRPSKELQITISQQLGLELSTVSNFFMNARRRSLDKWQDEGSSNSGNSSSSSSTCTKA

The target in the assay is Hepatocyte nuclear factor 6 (Homo sapiens) (UniProt Q9UBC0). Description: ATG_HNF6_CIS: Attagene CIS-FACTORIAL HepG2 Assay for human Hepatocyte Nuclear Factor 6 (HNF6) (AID 2282952). The following applies: HepG2 Attagene cis-factorial HNF6 reporter transcription; actives raise or lower the signal. The procedure:
ATG_CIS is a cell-based, multiplexed-readout assay that uses HepG2, a human liver cell line, with measurements taken at 24 hours after chemical dosing in a 24-well plate.ATG_HNF6_CIS is one of 52 assay component(s) measured or calculated from the ATG_CIS assay. It is designed to make measurements of mRNA induction, a form of inducible reporter, as detected with fluorescence intensity signals by Reverse transcription polymerase chain reaction (RT-PCR) and Capillary electrophoresis technology.Data from the assay component ATG_HNF6_CIS was analyzed into 1 assay endpoint. This assay endpoint, ATG_HNF6_CIS, was analyzed with bidirectional fitting relative to DMSO as the negative control and baseline of activity. Using a type of inducible reporter, measures of mRNA for gain or loss-of-signal activity can be used to understand the reporter gene at the transcription factor-level as they relate to the gene ONECUT1. Furthermore, this assay endpoint can be referred to as a primary readout, because this assay has produced multiple assay endpoints where this one serves a reporter gene function. To generalize the intended target to other relatable targets, this assay endpoint is annotated to the dna binding intended target family, where the subfamily is homeobox protein.
Human liver HepG2 cells are transiently transfected with multiple reporter transcription units (MRTUs) in 6-well plates using FuGene 6 reagent (Roche; 3 ml FuGene/1 mg DNA). The MRTU constructs are regulated by a cis-regulating element (promoter). […] A major difference between the CIS and TRANS system is that in CIS activities of endogenous TFs are measured, whereas the TRANS assay evaluates changes in activities of exogenous, chimeric NR-Gal4 proteins. […] At the end of 24 hour incubation, total RNA was isolated using TriZol reagent (Invitrogen). The isolated RNA is then reverse-transcribed using oligo(dT) primer and Mo-MLV reverse transcriptase (Invitrogen) with DNAse I (Ambion) treatment for 30 min. The one-tenth of the produced cDNA was amplified by PCR using Taq DNA polymerase (Invitrogen) and two reporter sequence-specific primers. The PCR products were fluorescently labeled by primer extension with 6-arboxyfluorescein (6-FAM) 5'-labeled reporter sequence-specific primer (2 min at 95 C, 20 s at 68 C and 10 min at 72 C) and these products were digested with 5U of HpaI (New England Biolabs) for 2h at 37 C. The fragments were purified using Qiaquick PCR columns (Qiagen), analyzed on an ABI 3130xL genetic analyzer (Applied Biosystems) with peak positions identified by using a set of X-rhodamine (ROX)-labeled MapMarker1000 molecular weight standards (BioVentures). The raw capillary electrophoresis data was processed using Attagraph software (Attagene).
As to `Oc1cccc(O)c1`, the outcome was inactive.

`CCCCCCCCCCCCN1CCCC1=O`: the compound was classed as inactive.

`Cc1cc(C)c(O)c(C)c1`: the call was inactive.

For `OC1CCC(C2CCCCC2)CC1` (stereo not given), the concentration at half-maximal activity (AC50) was 154 µM (active) and the result was inactive.

Consider `OCCC(F)(F)C(F)(F)C(F)(F)C(F)(F)C(F)(F)C(F)(F)C(F)(F)C(F)(F)F`, for which the concentration at half-maximal activity (AC50) is 171 µM (active) and the compound was called inactive.

As for `CC1=C(/C=C/C(C)=C/C=C/C(C)=C/C(=O)O)C(C)(C)CCC1`, the compound was classed as inactive.

As for `FC(F)(I)C(F)(F)C(F)(F)C(F)(F)C(F)(F)C(F)(F)I`, the compound was called inactive.

For `CC(O)C(=O)O` (stereo not given), the result was inactive.

`c1ccc2c(c1)ccc1ccccc12`: the compound was called inactive.

As for `C=C(C)C(=O)OCCC(F)(F)C(F)(F)C(F)(F)C(F)(F)C(F)(F)C(F)(F)F`, the result was inactive.

In the case of `CCC(=C(c1ccc(O)cc1)c1ccc(OCCN(C)C)cc1)c1ccccc1`, the compound was classed as inactive and the AC50 was 11.1 µM (active).

With `NCC(F)(F)C(F)(F)C(F)(F)C(F)(F)C(F)(F)C(F)(F)C(F)(F)F`, the result was inactive.

In the case of `CCCCCCCCCCCCCC[N+](C)(C)C`, the compound was classed as inactive.

In the case of `CCCCC(CC)COC(=O)CCCCC(=O)OCC(CC)CCCC` (stereo not given), the outcome was inactive.

For the compound `N#C[C@@H]1CC(F)(F)CN1C(=O)CNC1CC2CCC(C1)N2c1ncccn1` (stereo not given in full), the compound was classed as inactive.

For the compound `CC(C)(C)c1ccc(O)c(C(C)(C)C)c1`, the call was inactive.

Take `c1ccc2cc3c(ccc4ccccc43)cc2c1`: the result was inactive.

For the compound `Nc1cccc2c(N)cccc12`, the compound was classed as inactive.

For `CC(O)CO` (stereo not given), the result was inactive.

`NC(=O)N1C(=O)C(C(=O)c2cc(Cl)cs2)c2cc(F)c(Cl)cc21` (stereo not given): the compound was called inactive.

Regarding `CC[C@H](c1ccc(O)cc1)[C@@H](CC)c1ccc(O)cc1`, the compound was classed as inactive.

Regarding `CCOC(=O)CC(O)(CC(=O)OCC)C(=O)OCC`, the outcome was inactive.

`CCCCCCCCOC(=O)CCCCCCCCC(=O)OCCCCCCCC`: the result was inactive.

As for `O=[N+]([O-])c1ccc(O)cc1`, the compound was called inactive.

`O=c1c(-c2ccc(O)cc2)coc2cc(O)ccc12`: the compound was classed as inactive.

With `O=C1OC2(c3ccccc31)c1cc(Br)c(O)c(Br)c1Oc1c2cc(Br)c(O)c1Br`, the result was inactive.

As for `Cc1cc(CCN2CCN(c3nsc4ccccc34)CC2)cc2c1NC(=O)CC2(C)C`, the outcome was inactive.

For `Cc1oc(-c2ccccc2)nc1CCOc1ccc(C[C@H](Nc2ccccc2C(=O)c2ccccc2)C(=O)O)cc1`, the compound was classed as inactive.

For `CC(C)(C)c1cccc(C(C)(C)C)c1O`, the compound was called inactive.

On to `CCCCOCCO`, for which the compound was called inactive.

As to `CCCCCCCCC(=O)O`, the compound was classed as inactive.

Consider `CN1CCC[C@H]1c1cccnc1`, for which the result was inactive.

Regarding `NC(=O)N(O)[C@@H]1C=C[C@H](Oc2cccc(Oc3ccc(F)cc3)c2)C1`, the compound was called inactive.

For the compound `CC(=O)CC(C)(C)O`, the compound was called inactive.

For `O=C(/C=C/c1ccc(O)cc1)CC(=O)/C=C/c1ccc(O)cc1`, the result was inactive.

With `O=C(O)Cc1cc(I)c(Oc2cc(I)c(O)c(I)c2)c(I)c1`, the outcome was inactive.

Turning to `OCCC(F)(F)C(F)(F)C(F)(F)C(F)(F)C(F)(F)C(F)(F)F`, the compound was called inactive.
